Assay results published in the supplement of paper PMC6607015.
Counter-ions that a name gives are not always drawn.

Assays:
Conditions in all cases: compound concentration in added solution (µM; 5 µl added to 20 µl cells): 10; 18 h
[1] = test system: A431; experiment: LBPA endosome anti-LBPA integrated intensity (sum per cell), Z-score; higher = more LBPA staining
How it was run: (§1)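 The data are Z-scores, normalised in AcuityXpress, of integrated LBPA or filipin intensity in each cell, either whole-cell or restricted to LBPA endosomes. HeLa MZ or A431 cells, 3,500 per well in 20 µl, were seeded onto 5 µl of 10 µM compound solution in duplicate 384-well plates and incubated 18 h. Fixed cells were stained and imaged, with intensities extracted by MetaXpress segmentation.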

[2] = test system: HeLa MZ; experiment: as above
How it was run: as §1

[3] = test system: A431; experiment: whole-cell filipin (free cholesterol) integrated intensity, Z-score; higher = more cholesterol staining
How it was run: as §1

[4] = test system: HeLa MZ; experiment: as above
How it was run: as §1

[5] = test system: A431; experiment: filipin (cholesterol) integrated intensity within LBPA endosomes, Z-score; higher = more cholesterol in LBPA endosomes
How it was run: as §1

[6] = test system: HeLa MZ; experiment: as above
How it was run: as §1

| Structure (SMILES) | LBPA endosome anti-LBPA integrated intensity (z-score) [1] | LBPA endosome anti-LBPA integrated intensity (z-score) [2] | whole-cell filipin (z-score) [3] | whole-cell filipin (z-score) [4] | filipin (z-score) [5] | filipin (z-score) [6] |
| --- | --- | --- | --- | --- | --- | --- |
| Nc1ccc(S(=O)(=O)Nc2ccnn2-c2ccccc2)cc1 [Sulfaphenazole] | -0.541 | -1.02 | -0.89 | -1.05 | -0.533 | -0.671 |
| CN(C)CCOC(C)(c1ccccc1)c1ccccn1 (configuration not stated) [Doxylamine succinate] | -0.48 | 0.575 | -0.578 | -0.502 | -0.488 | -0.154 |
| Cn1c(=O)c2c(ncn2CC(O)CO)n(C)c1=O (configuration not stated) [Diprophylline] | -0.55 | -0.754 | -0.617 | -0.852 | -0.554 | -0.628 |
| CC[N+](C)(C)c1cccc(O)c1 [Edrophonium chloride] | -0.613 | -1.29 | -0.969 | -0.842 | -0.456 | -0.596 |
| CCC(Cc1c(I)cc(I)c(N)c1I)C(=O)O (configuration not stated) [Iopanoic acid] | -0.521 | -0.571 | -0.348 | -0.587 | -0.484 | -0.466 |
| Cc1ncc([N+](=O)[O-])n1CC(O)CCl (configuration not stated) [Ornidazole] | -0.468 | -0.445 | -0.79 | -0.699 | -0.356 | -0.454 |
| Cc1ccc(/C(=C\CN2CCCC2)c2ccccn2)cc1 [Triprolidine hydrochloride] | -0.168 | 0.494 | -0.873 | -0.689 | -0.378 | -0.0781 |
| CC1(C)S[C@@H]2[C@H](NC(=O)Cc3ccccc3)C(=O)N2[C@H]1C(=O)O [Benzathine benzylpenicillin] | -0.419 | 0.43 | 0.0117 | 0.113 | -0.376 | -0.279 |
| Cn1c(=O)c2nc[nH]c2n(C)c1=O [Theophylline monohydrate] | -0.668 | -1.36 | -0.516 | -0.207 | -0.57 | -0.492 |
| CC(C)(C)NC[C@H](O)COc1nsnc1N1CCOCC1 [Timolol maleate salt] | -0.399 | -0.336 | -0.605 | -0.359 | -0.435 | -0.395 |
| CC[C@H](C)C(=O)O[C@H]1C[C@H](O)C=C2C=C[C@H](C)[C@H](CC[C@@H](O)C[C@@H](O)CC(=O)O)[C@H]21 [Pravastatin] | 1.48 | 0.0503 | -0.289 | -0.634 | 0.0167 | -0.441 |
| CCc1c(C)[nH]c2c1C(=O)C(CN1CCOCC1)CC2 (configuration not stated) [Molindone hydrochloride] | -0.564 | -0.568 | -0.123 | -0.707 | -0.506 | -0.344 |
| Cc1onc(-c2ccccc2Cl)c1C(=O)N[C@@H]1C(=O)N2[C@@H]1SC(C)(C)[C@@H]2C(=O)O [Cloxacillin sodium salt] | -0.451 | -0.521 | -0.641 | -0.277 | -0.516 | -0.434 |
| CCC(NC(C)C)C(O)c1ccc(O)c(O)c1 (configuration not stated) [Isoetharine mesylate salt] | -0.174 | 0.0426 | 0.269 | -0.32 | -0.45 | -0.32 |
| CO[C@@]1(NC(=O)CSCC#N)C(=O)N2C(C(=O)O)=C(CSc3nnnn3C)CS[C@@H]21 [Cefmetazole sodium salt] | -0.329 | 0.139 | -0.215 | -0.0972 | -0.434 | -0.479 |
| CC(=O)OC(C)C[N+](C)(C)C (configuration not stated) [Methacholine chloride] | -0.38 | 0.107 | -0.0801 | -0.293 | -0.383 | -0.341 |
| CCN(CC)CCN[C@@H](C(=O)OCCC(C)C)c1ccccc1 [Camylofine chlorhydrate] | -0.334 | 0.886 | -0.446 | -0.605 | -0.28 | 0.0537 |
| CCCN(CCC)S(=O)(=O)c1ccc(C(=O)O)cc1 [Probenecid] | -0.546 | -0.569 | -0.756 | -0.679 | -0.526 | -0.61 |
| CN(CCCCCCCCCCN(C)C(=O)Oc1cccc([N+](C)(C)C)c1)C(=O)Oc1cccc([N+](C)(C)C)c1 [Demecarium bromide] | -0.223 | -0.152 | -0.139 | -0.617 | -0.179 | -0.595 |

| Structure (SMILES) | LBPA endosome anti-LBPA integrated intensity (z-score) [1] | LBPA endosome anti-LBPA integrated intensity (z-score) [2] | whole-cell filipin (z-score) [3] | whole-cell filipin (z-score) [4] | filipin (z-score) [5] | filipin (z-score) [6] |
| --- | --- | --- | --- | --- | --- | --- |
| O=C(CCCN1CCN(c2ccccn2)CC1)c1ccc(F)cc1 [Azaperone] | -0.0879 | 0.592 | 0.0723 | 0.216 | -0.168 | 0.329 |
| CC(=O)N(CC(O)CO)c1c(I)c(C(=O)NCC(O)CO)c(I)c(C(=O)NCC(O)CO)c1I (configuration not stated) [Iohexol] | -0.463 | 0.247 | -0.643 | -0.949 | -0.508 | -0.655 |
| COc1ccc(OC)c(C(O)CNC(=O)CN)c1 (configuration not stated) [Midodrine hydrochloride] | -0.477 | -0.609 | -0.887 | -1.05 | -0.605 | -0.723 |
| N[C@@H](C(=O)N[C@@H]1C(=O)N2C(C(=O)O)=C(Cl)CC[C@H]12)c1ccccc1 [Loracarbef] | -0.535 | -0.139 | -0.847 | -0.304 | -0.553 | -0.73 |
| CCCCOC(=O)c1ccc(O)cc1 [Butylparaben] | -0.425 | -0.532 | -0.203 | -0.161 | -0.376 | -0.449 |
| C#C[C@]1(OC(C)=O)CC[C@H]2[C@@H]3CCC4=C[C@@H](OC(C)=O)CC[C@@H]4[C@H]3CC[C@@]21C [Ethynodiol diacetate] | -0.254 | 0.88 | 0.227 | 0.371 | -0.191 | -0.00334 |
| COc1ccc2cc(CCC(C)=O)ccc2c1 [Nabumetone] | -0.302 | 0.891 | -0.304 | 0.488 | -0.495 | -0.175 |
| Nc1c(Br)cc(Br)cc1CN[C@H]1CC[C@H](O)CC1 [Ambroxol hydrochloride] | -0.487 | 0.757 | -0.529 | -0.141 | -0.428 | -0.0836 |
| CN1[C@@H]2CC[C@H]1C[C@@H](OC(=O)C(O)c1ccccc1)C2 (mixture of isomers) [Homatropine hydrobromide (R,S)] | -0.625 | -0.216 | -0.825 | -0.838 | -0.591 | -0.57 |
| C=CCOc1ccccc1OCC(O)CNC(C)C (configuration not stated) [Oxprenolol hydrochloride] | -0.0805 | 0.635 | 0.289 | 0.262 | -0.232 | -0.267 |
| Cc1ccccc1N1C(=O)c2cc(S(N)(=O)=O)c(Cl)cc2NC1C (configuration not stated) [Metolazone] | -0.495 | -0.0744 | -0.881 | 0.441 | -0.436 | -0.348 |
| Clc1cc(Cl)c(OCC#CI)cc1Cl [Haloprogin] | -0.472 | -1.16 | -0.945 | -0.949 | -0.529 | -0.714 |
| N=C(N=C(N)N)N1CCOCC1 [Moroxidine hydrochloride] | -0.598 | -1.32 | -1.06 | -0.892 | -0.527 | -0.669 |
| COc1ccccc1OCC(O)CO (configuration not stated) [Guaifenesin] | -0.398 | -0.463 | -0.553 | -0.523 | -0.471 | -0.504 |
| Nc1ccc(S(=O)(=O)Nc2ccccn2)cc1 [Sulfapyridine] | -0.468 | -0.131 | -0.33 | -0.348 | -0.499 | -0.602 |
| CC(=O)CCCCn1c(=O)c2c(ncn2C)n(C)c1=O [Pentoxifylline] | -0.527 | -0.115 | -0.786 | -0.278 | -0.513 | -0.514 |
| C=C1/C(=C\C=C2/CCC[C@]3(C)[C@@H]([C@H](C)CCCC(C)C)CC[C@@H]23)C[C@@H](O)C[C@@H]1O [Alfacalcidol] | 0.0439 | -0.204 | -0.362 | -0.701 | -0.145 | -0.743 |
| CCCCC[C@H](O)/C=C/[C@@H]1[C@@H](C/C=C\CCCC(=O)O)[C@@H](O)C[C@H]1O [Dinoprost trometamol] | -0.294 | -0.303 | -0.632 | -0.582 | -0.462 | -0.236 |
